PubChem BioAssay AID1159580 (chemical genetic matrix, 2015)
“And” between values parts separate entries of the source, which are not always exact repeats. Equal entries are not always repeated. Out of some 5,500 compounds screened, about 2,000 (36%) were called active. Not shown: some 18% with an inconclusive outcome. No stated cut-off is given here; in the data, active means normalized growth mostly below about 0.91 (no sharp cut-off); inconclusive means no clear call, values can overlap the other calls; inactive means mostly above about 0.92. Some of the results follow.

Assay: chemical genetic growth profiling, strain panel (AID 1159580);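 further: tested at 20 µM; growth read once vehicle control cultures reached saturation at 30 °C; 1 = growth at the plate median or of vehicle wells; lower values mean less growth of the strain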
Conditions: growth OD

Measured: normalized growth

COc1ccc2[nH]cc(CCN)c2c1
inactive: S. cerevisiae deletion strains, locus YJR043C, strain POL32, hits give low values 1.02 | S. cerevisiae deletion strains, locus YJR075W, strain HOC1, hits give low values 0.995 and 0.984 | S. cerevisiae deletion strains, locus YKL009W, strain mrt4, hits give low values 0.94 | S. cerevisiae deletion strains, locus YKL068W, hits give low values 0.986 | S. cerevisiae deletion strains, locus YKL085W, strain MDH1 (second series), hits give low values 0.991 | S. cerevisiae deletion strains, locus YKL085W, strain MDH1, hits give low values 0.991 | S. cerevisiae deletion strains, locus YKL160W, strain elf1, hits give low values 1 | S. cerevisiae deletion strains, locus YKL190W, strain CNB1, hits give low values 0.996 | S. cerevisiae deletion strains, locus YKR001C, strain vps1, hits give low values 0.987 | S. cerevisiae deletion strains, locus YKR026C, strain gcn3, hits give low values 0.988 | S. cerevisiae deletion strains, locus YKR091W, strain srl3, hits give low values 0.996 | S. cerevisiae deletion strains, locus YLL001W, strain dnm1, hits give low values 1 | S. cerevisiae deletion strains, locus YLL026W, hits give low values 0.997 | S. cerevisiae deletion strains, locus YLL041C, strain sdh2, hits give low values 0.991 | S. cerevisiae deletion strains, locus YLR027C, strain aat2, hits give low values 1 | S. cerevisiae deletion strains, locus YLR039C, strain RIC1, hits give low values 1.03 | S. cerevisiae deletion strains, locus YLR058C, strain SHM2, hits give low values 0.97 | S. cerevisiae deletion strains, locus YLR102C, strain apc9, hits give low values 0.982 | S. cerevisiae deletion strains, locus YLR221C, strain rsa3, hits give low values 0.969 | S. cerevisiae deletion strains, locus YLR258W, strain gsy2, hits give low values 0.997 | S. cerevisiae deletion strains, locus YLR262C, strain YPT6 (second series), hits give low values 0.999 | S. cerevisiae deletion strains, locus YLR262C, strain YPT6, hits give low values 0.989 | S. cerevisiae deletion strains, locus YLR268W, strain sec22, hits give low values 1.06 | S. cerevisiae deletion strains, locus YLR320W, strain mms22, hits give low values 0.965 | S. cerevisiae deletion strains, locus YLR330W, strain CHS5, hits give low values 0.995 | S. cerevisiae deletion strains, locus YLR342W, strain FKS1 (second series), hits give low values 0.991 | S. cerevisiae deletion strains, locus YLR342W, strain FKS1, hits give low values 1.01 | S. cerevisiae deletion strains, locus YLR357W, strain rsc2, hits give low values 0.991 | S. cerevisiae deletion strains, locus YLR370C, strain arc18, hits give low values 0.994 | S. cerevisiae deletion strains, locus YLR371W, strain rom2, hits give low values 0.974 | S. cerevisiae deletion strains, locus YLR384C, strain iki3, hits give low values 0.999 | S. cerevisiae deletion strains, locus YLR418C, strain cdc73, hits give low values 0.978 | S. cerevisiae deletion strains, locus YML016C, strain PPZ1, hits give low values 0.984 | S. cerevisiae deletion strains, locus YML032C, strain rad52, hits give low values 1 | S. cerevisiae deletion strains, locus YML120C, strain ndi1, hits give low values 1.01 | S. cerevisiae deletion strains, locus YML124C, strain tub3, hits give low values 0.984 | S. cerevisiae deletion strains, locus YMR058W, strain fet3, hits give low values 0.988 | S. cerevisiae deletion strains, locus YMR078C, strain ctf18, hits give low values 0.99 | S. cerevisiae deletion strains, locus YMR125W, strain sto1, hits give low values 0.992 | S. cerevisiae deletion strains, locus YMR129W, hits give low values 0.981 | S. cerevisiae deletion strains, locus YMR205C, strain PFK2, hits give low values 1.02 | S. cerevisiae deletion strains, locus YMR223W, strain ubp8, hits give low values 0.957 | S. cerevisiae deletion strains, locus YMR231W, strain pep5, hits give low values 0.994 | S. cerevisiae deletion strains, locus YMR263W, strain SAP30, hits give low values 0.981 and 0.985 | S. cerevisiae deletion strains, locus YMR307W, strain GAS1, hits give low values 0.947 | S. cerevisiae deletion strains, locus YNL067W, strain RPL9B, hits give low values 1.01 | S. cerevisiae deletion strains, locus YNL071W, strain lat1, hits give low values 1.01 | S. cerevisiae deletion strains, locus YNL128W, strain TEP1, hits give low values 0.975 | S. cerevisiae deletion strains, locus YNL153C, strain GIM3, hits give low values 1 | S. cerevisiae deletion strains, locus YNL175C, strain NOP13, hits give low values 1 | S. cerevisiae deletion strains, locus YNL197C, strain WHI3, hits give low values 0.99 | S. cerevisiae deletion strains, locus YNL209W, strain ssb2, hits give low values 1.01 | S. cerevisiae deletion strains, locus YNL224C, strain SQS1, hits give low values 0.982 | S. cerevisiae deletion strains, locus YNL233W, strain BNI4, hits give low values 1 | S. cerevisiae deletion strains, locus YNL248C, strain rpa49, hits give low values 0.972 | S. cerevisiae deletion strains, locus YNL250W, strain rad50, hits give low values 0.963 | S. cerevisiae deletion strains, locus YNL271C, strain bni1, hits give low values 0.996 | S. cerevisiae deletion strains, locus YNL298W, strain CLA4, hits give low values 0.971 | S. cerevisiae deletion strains, locus YNL307C, strain MCK1, hits give low values 0.989 | S. cerevisiae deletion strains, locus YNL322C, strain KRE1 (second series), hits give low values 1 | S. cerevisiae deletion strains, locus YNL322C, strain KRE1, hits give low values 0.991 and 0.992 | S. cerevisiae deletion strains, locus YNR049C, strain mso1, hits give low values 0.984 | S. cerevisiae deletion strains, locus YNR052C, strain pop2, hits give low values 0.976 | S. cerevisiae deletion strains, locus YOL006C, strain TOP1, hits give low values 1.03 | S. cerevisiae deletion strains, locus YOL012C, strain htz1 0.627 | S. cerevisiae deletion strains, locus YOL147C, strain pex11, hits give low values 0.987 | S. cerevisiae deletion strains, locus YOR001W, strain rrp6, hits give low values 0.931 | S. cerevisiae deletion strains, locus YOR061W, strain CKA2, hits give low values 0.965 | S. cerevisiae deletion strains, locus YOR069W, strain VPS5, hits give low values 0.983 | S. cerevisiae deletion strains, locus YOR070C, strain gyp1, hits give low values 0.979 | S. cerevisiae deletion strains, locus YOR080W, strain dia2, hits give low values 0.991 | S. cerevisiae deletion strains, locus YOR083W, strain WHI5 (second series), hits give low values 0.99 | S. cerevisiae deletion strains, locus YOR083W, strain WHI5, hits give low values 1.02 | S. cerevisiae deletion strains, locus YOR106W, strain vam3, hits give low values 1.02 | S. cerevisiae deletion strains, locus YOR136W, strain idh2, hits give low values 0.998 | S. cerevisiae deletion strains, locus YOR144C, strain elg1, hits give low values 0.985 | S. cerevisiae deletion strains, locus YOR184W, strain ser1, hits give low values 1.01 | S. cerevisiae deletion strains, locus YOR265W, strain rbl2, hits give low values 0.991 | S. cerevisiae deletion strains, locus YOR270C, strain vph1, hits give low values 0.957 | S. cerevisiae deletion strains, locus YOR290C, strain snf2, hits give low values 1.01 | S. cerevisiae deletion strains, locus YOR316C, strain cot1, hits give low values 0.994 | S. cerevisiae deletion strains, locus YPL051W, strain arl3, hits give low values 1.01 | S. cerevisiae deletion strains, locus YPL055C, strain LGE1, hits give low values 0.977 | S. cerevisiae deletion strains, locus YPL078C, strain atp4, hits give low values 1.02 | S. cerevisiae deletion strains, locus YPL106C, strain sse1, hits give low values 1.01 | S. cerevisiae deletion strains, locus YPL240C, strain hsp82, hits give low values 0.995 | S. cerevisiae deletion strains, locus YPL241C, strain CIN2, hits give low values 0.994 and 1.01 | S. cerevisiae deletion strains, locus YPR119W, strain clb2, hits give low values 0.989 | S. cerevisiae deletion strains, locus YPR141C, strain kar3, hits give low values 0.976 | S. cerevisiae deletion strains, locus YPR163C, strain tif3, hits give low values 0.995 | S. cerevisiae deletion strains, locus YPR167C, strain met16, hits give low values 0.989 | S. cerevisiae deletion strains, strain wtn01, hits give low values 1.02 | S. cerevisiae strains, strain wild type, hits give low values 0.984
